{"source": "PubChem BioAssay"}
{"test": "probe aNOTCH3 binding on compound microarray – biochemical, small-molecule microarray, 635/667 nm fluorescence, primary screen (AID 1120);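 note: probe is a biotin-tagged antibody raised against NOTCH3 rather than NOTCH3 protein; score merges spot fluorescence near 667 nm with spot signal to noise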", "details": "higher = more signal"}
{"smiles": "COC(=O)C[C@H]1O[C@@H](CCc2ccccc2)[C@@H](C)[C@@H]1[Si](C)(C)c1ccc(OC)cc1", "composite z-score": -0.268}
{"smiles": "CC(=CC1CCCCC1)[C@@H](NC(=O)c1cccnc1)c1ccc(-c2ccccc2)cc1", "composite z-score": -0.118}
{"smiles": "[N-]=[N+]=Nc1ccccc1C[C@]1(C(=O)NCC(O)CO)N=C(c2ccc(OCCCO)cc2)O[C@H]1c1ccccc1", "note": "(stereo not given in full)", "composite z-score": 0.298}
{"smiles": "COCC(=C=CC[C@H](O)c1cccc(OCCO)c1)CCO", "composite z-score": -0.0311}
{"smiles": "COC(=O)[C@H](Cc1ccccc1)N[C@H](/C=C/C1CC1)[C@@H](O)Cc1ccccc1", "composite z-score": 0.392}
{"smiles": "C=CCOC(=O)[C@H]1[C@@H]2C(=O)O[C@@H](c3ccccc3)[C@@H](c3ccccc3)N2[C@@H](c2ccc(OCCOC(=O)[C@@H]3C[C@@H]4C(=O)N5CCC[C@H]5C(=O)N4[C@@H]3c3cccc(OCCO)c3)cc2)[C@]12C(=O)Nc1ccc(I)cc12", "composite z-score": 1.12}
{"smiles": "COCC(=C=CC[C@@H](O)c1ccc(OCCO)cc1)C[C@@H](O)c1ccccn1", "composite z-score": -0.0947}
{"smiles": "COc1ccc([Si](C)(C)[C@@H]2[C@@H](CCO)O[C@]3(C(=O)N(Cc4cccc(N5CCOC5=O)c4)c4ccccc43)[C@H]2C)cc1", "composite z-score": 0.326}
{"smiles": "[N-]=[N+]=Nc1ccccc1[C@H]1OC(c2ccc(OCCCO)cc2)=N[C@@]1(Cc1ccccc1)C(=O)N1CCOCC1", "composite z-score": 0.223}
{"smiles": "CN1C(=O)C2C=CC(C(O)C=Cc3ccc([N+](=O)[O-])cc3)N(Nc3ccccc3)C2C1=O", "note": "(stereo not given)", "composite z-score": 0.255}
{"smiles": "C#CCOc1ccc(C[C@@H](C(=O)OC)N(CC#C)[C@@H](/C=C/C2CC2)[C@H](O)Cc2ccccc2)cc1", "composite z-score": -0.19}
{"smiles": "O=C(NCc1ccccc1)[C@@H]1c2ccccc2C(=O)N(C2Cc3ccccc3C2)[C@H]1c1ccc(CO)cc1", "composite z-score": 0.0711}
{"smiles": "COC(=O)c1c2oc(c1C(=O)OC)C(=O)NC1(CCCCC1)c1cn(nn1)C[C@H](Cc1ccccc1)NC(=O)N[C@H](CO)CC2", "composite z-score": -0.207}
{"smiles": "CCCCCCc1nc(-c2ccc(-c3ccc(Cl)c(Cl)c3)o2)cc2c1[Si](C(C)C)(C(C)C)O[C@H]2c1ccccc1", "composite z-score": -0.292}
{"smiles": "COCCOC(=O)N1C(=O)[C@@]2(c3cc(C#CC4(O)CCCCCC4)ccc31)[C@H](C(=O)Nc1nc3ccccc3s1)[C@H]1C(=O)O[C@H](c3ccccc3)[C@H](c3ccccc3)N1[C@@H]2c1ccc(OCCO)cc1", "composite z-score": 0.246}
{"smiles": "COC(=O)[C@@]1(Cc2ccc(OC)cc2)[C@H]2c3cc(C(=O)N4CCCC4)n(CCCNc4ncc(C(F)(F)F)cc4Cl)c3C[C@H]2CN1C(=O)c1ccccc1", "composite z-score": 1.09}
{"smiles": "COC(=O)[C@@]1(Cc2ccc(OC)cc2)[C@H]2c3cc(C(=O)N4CCCC4)n(CCc4ccc(O)c(O)c4)c3C[C@H]2CN1C(=O)c1ccccc1", "composite z-score": 0.144}
{"smiles": "Cc1c(NC(=O)/C(C#N)=C/c2cccc([N+](=O)[O-])c2)c(=O)n(-c2ccccc2)n1C", "composite z-score": 0.0934}
{"smiles": "C[N+](C)(C)CCCC[C@@H]1NC(=O)[C@@H]2C[C@H](C(=O)NCCCCCCNC(=O)CS)[C@H](c3ccc(O)cc3)N2C1=O", "composite z-score": -0.443}
{"smiles": "COC(=O)[C@@]1(Cc2ccccc2)[C@H]2c3cc(C(=O)N4CCCC4)n(Cc4ccc(O)c(OC)c4)c3C[C@H]2CN1C(=O)c1ccccc1", "composite z-score": 0.63}
{"smiles": "O=C1O[C@@H](c2ccccc2)[C@@H](c2ccccc2)N2[C@@H](c3ccccc3OCCO)[C@]3(C(=O)Nc4ccccc43)[C@@H](C(=O)O)[C@H]12", "composite z-score": -0.254}
{"smiles": "CCCNC(=O)[C@@H]1c2ccccc2C(=O)N(Cc2ccccc2OC)[C@H]1c1ccc(CO)cc1", "composite z-score": -0.0573}
{"smiles": "CC[C@@H]1C=C(C(=O)O)[C@H](c2ccc(C)cc2)N1S(=O)(=O)c1ccc(C)cc1", "composite z-score": 0.0876}
{"smiles": "O=C1O[C@H](c2ccccc2)[C@H](c2ccccc2)N2[C@H]1[C@@H](C(=O)NC[C@H](O)c1ccccc1)[C@]1(C(=O)Nc3ccccc31)[C@H]2c1ccc(O)cc1", "composite z-score": -0.0328}
{"smiles": "Cc1ccc(S[C@]2(C(=O)NCC(C)C)CC(=O)N(Cc3cc(C(F)(F)F)cc(C(F)(F)F)c3)[C@@H]2c2ccc(CO)cc2)cc1", "composite z-score": -0.123}
{"smiles": "COCCOC(=O)N1C(=O)[C@@]2(c3cc(C#CC4=CCCCC4)ccc31)[C@H](c1ccc(OCCO)cc1)N1[C@H](c3ccccc3)[C@H](c3ccccc3)OC(=O)[C@H]1[C@@H]2C(=O)N1CCc2cc(OC)c(OC)cc2C1", "composite z-score": 0.206}
{"smiles": "COc1ccccc1CN1C(=O)c2ccccc2[C@@H](C(=O)NCc2ccccc2)[C@@H]1c1ccc(CO)cc1", "composite z-score": -0.293}
{"smiles": "COCCOC(=O)N1C(=O)[C@@]2(c3ccccc31)[C@H](C(N)=O)[C@H]1C(=O)O[C@H](c3ccccc3)[C@H](c3ccccc3)N1[C@@H]2c1ccc(O)cc1", "composite z-score": -0.162}
{"smiles": "C=C(/C(=C/C[C@H](OC(C)=O)c1ccc(OCCO)cc1)c1cc(C(=O)OC)ccc1OC)C(C)C", "composite z-score": 0.0562}
{"smiles": "COCCCNC(=O)[C@@]1(Sc2ccc(C)cc2)CC(=O)N(Cc2ccccc2Cl)[C@@H]1c1ccc(CO)cc1", "composite z-score": 0.132}
{"smiles": "O=C(O)[C@H](Cc1ccccc1)n1cc(-c2ccccc2)nn1", "composite z-score": -0.0313}
{"smiles": "CC(C)[Si](C#CCCCC#N)(Oc1ccccc1Br)C(C)C", "composite z-score": -0.0377}
{"smiles": "C=CC1c2cc(O)c(OC)cc2CCN1Cc1cccc(OC(F)(F)F)c1", "note": "(stereo not given)", "composite z-score": -0.0596}
{"smiles": "O=C1OCCC=C[C@H]2OC34C=CCN(Cn5nnc6ccccc65)C(=O)[C@H]3N(CCO)C(=O)[C@@H]4C12", "note": "(stereo not given in full)", "composite z-score": -0.475}
{"smiles": "CC(C)[Si](C#C[Si](C(C)C)(C(C)C)C(C)C)(O[C@H](C)c1cn(Cc2ccccc2)nn1)C(C)C", "composite z-score": 0.379}
